From PubChem BioAssay (NCATS)
This is one part of the list. Inconclusive results are not listed. Unmarked numbers belong to inactive results. Active and inactive are the calls of the source. Calls come from the whole dose curve.

What follows are compounds tested against Papain (Carica papaya) (UniProt P00784) (assay: Selectivity profile for inhibitors of NSP2Pro chikungunya virus (CHIKV): Papain Counterscreen (AID 1964104)). Settings: purified papain protease activity, enzymatic inhibition; series mostly up to 51 µM; activity change, negative = inhibition: at the top concentration.
Description: PI: Natalia J. Martinez Ph.D.
National Center for Advancing Translational Sciences (NCATS),
National Institute of Health (NIH), Rockville, Maryland
Chikungunya virus (CHIKV) is a mosquito-borne RNA virus that has emerged as one of the most important global arboviral threats in the last decade. Although the first CHIKV vaccine has recently been FDA approved for use in healthy adults at increased risk, to date, there are no available antiviral drugs for CHIKV infection. CHIKV nsP2 protease plays a crucial role in the processing of the viral polypeptide precursor to release enzymes required for viral replication, thus making it a promising drug target for antiviral discovery. Here, we established a high-throughput pipeline to identify small molecule inhibitors of nsP2 proteolytic activity. The pipeline is composed of a suite of 1,536-well in vitro assays to support quantitative high-throughput (qHTS) screening campaigns. Specifically, we developed a fluorescence resonance energy transfer (FRET)-based assay using a fluorogenic peptide substrate encompassing an endogenous cleavage site and purified recombinant protease domain (nsP2pro). Using this assay, we interrogated ~37,000 small molecules, including those in drug repurposing libraries as well as chemically diverse and medicinal chemistry-friendly compounds. Hits were selected for follow-up validation against full-length nsP2 and an additional peptide. FRET-based 1,536-well assays for papain, hepatitis C virus NS3-4A, and human furin proteases were implemented to characterize compound selectivity. […] Novel compounds were identified to be potential nsP2 inhibitors and molecular docking analyses were performed to explain the binding mode of selected hits. In vitro antiviral activity was evaluated for a subset of compounds using a high-throughput CHIKV infection assay. To our knowledge, the pipeline presented here is unprecedented for CHIKV antiviral discovery research.
PROTOCOL TABLE (as described by Inglese J, Shamu CE and Guy RK. 2007)
SEQUENCE No. (e.g., 1, 2, 3, etc.); […] (e.g., Cells, Incubation, Reagent, etc.); VALUE; DESCRIPTION.
1a; Reagent; 3 uL; Papain in assay buffer.
1b; Reagent; 3uL; Assay buffer
2; Compound; 17 nL; Echo 655 acoustic dispenser (Beckman Coulter).
3; Incubation; 15 min; room temperature in the dark.
4: Reagent; 1 uL; Z-FR-AMC in assay buffer.
5; Incubation; 15 sec, 271g; centrifugation.
6; Detection; Fluorescence; time 0, Viewlux microplate reader (PerkinElmer) 355 nm excitation, 460 nm emission
7; Incubation; 10 min; room temperature
8; Detection; Fluorescence; time 10; ViewLux microplate reader (PerkinElmer), 355 nm excitation, 460 nm emission.
NOTES (numbers refer to sequence numbers above).
1a. Medium-binding black solid-bottom Greiner plates (cat. 789176-F). Dispense 3 uL of 1.33X papain in assay buffer (100 mM sodium acetate, pH 5.5, 5 mM dl-cysteine, 0.01% Tween-20 v/v) to columns 1, 2, 5-48 via Wako/Kalypsys dispenser. Papain (cat. P4762, Sigma) was dispensed to produce 5 nM final concentration. Enzyme solution kept on ice during experiment. Prepare papain as 50% glycerol (v/v) at final concentration of 10 mg/mL (427 uM, 100 U/mL). Sources: microplates (Greiner 789176-F), papain (Sigma P4762), sodium acetate (Bioworld 40120009-2), cysteine (Sigma 861677), Tween-20 (Sigma P1379), water (GIBCO 10977-015; Gibco).
1b. Dispense 3 uL of assay buffer (100 mM sodium acetate, pH 5.5, 5 mM dl-cysteine, 0.01% Tween-20 v/v) to columns 3 and 4 via Wako/Kalypsys dispenser. Assay buffer solution kept on ice during experiment.
2. Compound addition by single pin transfer (17 nL) using Wako pintool. Compound solutions in source plate: 169 nM to 10 mM DMSO stock solutions. Final concentrations: 0.664 nM to 39.2 uM, respectively. Final DMSO concentration: 0.5% (v/v).
3. RT incubation. Kalypsys lids used as microplate coverings. Protected from light.
4. […]
% is set by controls: 0 for no effect and ±100 for the full control effect; potency is the fitted concentration of half-maximal effect.

Sequence of Papain (Carica papaya) (P00784 whole entry, looked up): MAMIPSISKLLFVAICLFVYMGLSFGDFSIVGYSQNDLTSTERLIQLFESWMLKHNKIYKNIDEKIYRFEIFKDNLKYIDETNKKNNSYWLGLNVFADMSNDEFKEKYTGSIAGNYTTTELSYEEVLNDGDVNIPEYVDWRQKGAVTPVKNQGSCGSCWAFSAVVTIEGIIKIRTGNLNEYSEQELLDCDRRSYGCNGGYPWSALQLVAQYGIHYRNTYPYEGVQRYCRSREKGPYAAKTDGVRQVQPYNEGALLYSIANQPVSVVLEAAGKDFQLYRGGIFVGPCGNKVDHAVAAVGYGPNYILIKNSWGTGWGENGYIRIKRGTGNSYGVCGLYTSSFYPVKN

Compound	activity change, negative = inhibition	Potency
C[C@@H]1C[C@@H](O)[C@@]23CO[C@]2(CO)C[C@@H](O)CC3[C@@]12CC(c1ccoc1)OC2=O (stereo partly specified)	-1.13% [at 33.5 µM]	
C[C@@H]1[C@H](O)[C@@H]2OC(=O)C3=C2[C@H](CCC3)[C@@]12C[C@@H](c1ccoc1)OC2=O	-2.31% [at 33.5 µM]	
CCOc1ccc(NC(=O)c2c(NC(=O)Cc3ccccc3)sc3c2CCC(C)C3)cc1 (stereo unspecified)	-1.65%	
CCC(C)C(=O)OC1C(C)C2(O)C(C=C(CO)CC3(O)C(=O)C(C)=CC32)C2C(C)(C)C12OC(=O)C(C)C (stereo unspecified)	-20.1% [at 17.2 µM]	
Cc1ccc(N[S+](=O)([O-])c2cc3c(cc2N[C@@H](C)CO)NC(=O)CC3)cc1N[C@@H](C)CO	82.5%	
CCOc1ccc(NC(=O)c2c(NC(=O)Cc3ccccc3)sc3c2CCCCC3)cc1	-3.23%	
Cc1c(S(=O)(=O)O)oc2c1C(=O)C(=O)c1c-2ccc2c1CCCC2(C)C		18.3 µM (active)
CCc1ccccc1NC(=O)c1cnn(-c2ccc(F)cc2)c1C1CCNCC1	-3.43%	
C[C@@H]1O[C@@H](O[C@@H]2[C@@H](O)[C@H](OCCc3ccc(O)c(O)c3)O[C@H](CO[C@@H]3O[C@H](CO)[C@@H](O)[C@H](O)[C@H]3O)[C@H]2OC(=O)/C=C/c2ccc(O)c(O)c2)[C@H](O)[C@H](O)[C@H]1O	-16%	
CCOc1ccc(N(Cc2ccccc2)C(=O)c2nc(S(C)(=O)=O)ncc2Cl)cc1	-4.78%	
Cn1nnnc1Sc1ncnc2n[nH]c(-c3cccc(S(C)(=O)=O)c3)c12	-21.7% [at 500 µM]	
Oc1ccc(OC2CCCCO2)cc1 (stereo unspecified)	-2.72%	
CO[C@]1(NC(=O)CSC(F)F)C(=O)N2C(C(=O)O)=C(CSc3nnnn3CCO)CO[C@H]21		6.51 µM (active)
COC([CH2][Hg])CNC(=O)c1ccccc1OCC(=O)O (stereo unspecified)	-5.61%	
O=C(O)c1cccc(-n2[nH]c(-c3ccccc3)cc2=O)c1	-4.53%	
CC(=O)N[C@@H](C(=O)O[C@H]1CCC(C)(C)[C@@H]2CCC3=C(COC3=O)[C@@]12C)C(C)C	-9% [at 33.5 µM]	
